The list is not random: actives were taken first. Their share in the collection is about 2.4%.
PLCb3 inh: inhibitors of human phospholipase C beta3; Q01970; Purified PLC-beta3, fluorogenic substrate, fluorescence; inhibition, % at 12.2 µM; hit rate 0.18% among 370,000; in the data active = inhibition above about 11%;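 also: 0% = median of compound wells on plate and 100% = full blocker control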
MBD2 DNA inh: blocks human MBD2 binding to methylated DNA; hit rate 0.31% among 370,000; AID 686964; TR-FRET, MBD2 binding to methylated oligonucleotide; inhibition, % at 4.4 µM; Q9UBB5; in the data active = inhibition above about 13%
Target sequence (Q9UBB5 whole entry, looked up): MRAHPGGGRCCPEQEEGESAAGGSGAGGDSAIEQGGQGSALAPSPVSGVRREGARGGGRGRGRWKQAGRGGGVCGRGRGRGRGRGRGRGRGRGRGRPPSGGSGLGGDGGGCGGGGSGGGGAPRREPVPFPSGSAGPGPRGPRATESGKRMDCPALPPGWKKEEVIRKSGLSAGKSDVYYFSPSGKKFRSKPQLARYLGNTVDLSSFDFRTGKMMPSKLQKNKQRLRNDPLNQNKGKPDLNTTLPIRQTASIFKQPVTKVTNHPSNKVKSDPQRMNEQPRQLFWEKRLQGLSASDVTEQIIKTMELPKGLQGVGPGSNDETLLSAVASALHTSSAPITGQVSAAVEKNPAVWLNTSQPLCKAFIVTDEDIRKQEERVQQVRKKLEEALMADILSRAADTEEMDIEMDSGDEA
PLCg1 inh: PLC-gamma1 (human) inhibition, primary screen. hit rate 0.84% among 370,000. purified PLC-gamma1, fluorogenic substrate, fluorescence. P19174. AID 720700. inhibition, % at 12.2 µM; in the data active = inhibition above about 9.5%
UHRF1 binding: blocks human UHRF1 binding to methylated DNA; inhibition, % at 4.4 µM; hit rate 0.75% among 370,000; UHRF1 binding to methylated oligo, TR-FRET; Q96T88; in the data active = inhibition above about 21%;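 also: UHRF1 SRA domain binding a hemimethylated CpG hairpin DNA probe; 0% = median of test compound wells and 100% = reference inhibitor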
LEDGF integ inh: blocks HIV-1 LEDGF/p75-dependent DNA integration | TR-FRET IN-LEDGF/p75 DNA integration, Eu/Cy5 | inhibition, % at 3.7 µM | hit rate 0.64% among 370,000 | AID 743269;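 active = inhibition above the screen-wide mean plus 3 SD, cut at about 13% in these data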;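 also: signal is the Cy5 over europium emission ratio at 671 and 618 nm; 0% = plate median of compound wells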
IN multimer act: activates HIV-1 integrase multimerization in LEDGF counter-screen; shares compounds with LEDGF integ inh; activation, % at 7.7 µM; AID 1053131; TR-FRET HIV-1 integrase multimerization, biochemical; hit rate 17% among 2,000; in the data active = activation above about 8.9%
TR-FRET interf: optically interferes with TR-FRET readout in LEDGF counter-screen; shares compounds with LEDGF integ inh; TR-FRET optical interference counterscreen, HIV-1 IN multimerization; inhibition, % at 7.7 µM; 2,000 tested, under 10 active; AID 1053135;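 active = inhibition above the mean over all tested compounds plus 3 SD, which no compound reached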;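 also: 0% = integrase with antibodies and DMSO and 100% = antibodies without integrase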
IN-LEDGF confirm: LEDGF/p75-dependent HIV-1 integration inhibition, confirmation; shares compounds with LEDGF integ inh; TR-FRET LEDGF/p75-dependent HIV-1 integration, biochemical; inhibition, % at 3.7 µM; hit rate 36% among 2,000; AID 1053136; in the data active = inhibition above about 14%
Starred values were filed as active, the others as inactive; i = inactive; · = no result given.

SMILES	PLCb3 inh	MBD2 DNA inh	PLCg1 inh	UHRF1 binding	LEDGF integ inh	IN multimer act	TR-FRET interf	IN-LEDGF confirm
CCOC(=O)C1(CC2CCCCO2)CCN(S(=O)(=O)c2ccccc2)CC1 (stereo not drawn)	-1.2	1.8	0.7	0.3	2.7	·	·	·
CN(C)C=Nc1nc2c(Br)ccc(Br)c2cc1C(=O)NCC(C)(C)C	0.7	1.1	-1.8	-1.8	0.8	·	·	·
Cc1ccc(N2C(=O)/C(=C/c3ccco3)SC2=S)cc1	-4.4	1.9	6.6	10.6	18.7*	0.0	0.2	11.0
CC(Cc1ccccc1)NC(=O)CN1C(=O)c2ccccc2S1(=O)=O (stereo not drawn)	-5.2	1.8	1.8	-3.7	82.1*	0.6	-2.8	-4.6
COc1ccc(N2CCCN(CC(=O)Nc3ccc(Cl)cc3)CC2)cc1	-2.6	-4.7	-1.2	-0.8	-0.6	·	·	·
O=C(CSc1ccc(Cl)cc1)N1CCN(c2c(Cl)cccc2[N+](=O)[O-])CC1	-3.7	0.7	1.1	-2.7	-1.0	·	·	·
CC(Nc1cccc2ccccc12)C(=O)N/N=C/c1ccccn1 (stereo not drawn)	-34.8	-3.9	-24.4	3.7	23.4*	2.9	-14.7	-3.8
CC(C)=CC(=O)Nc1ccc(Cl)cc1	-4.0	-5.2	2.9	2.9	0.4	·	·	·
CC1(C)Cc2c(c(-c3ccco3)[nH]c(=O)c2C#N)CS1	-142.4	-0.6	-111.6	14.7	18.1*	-0.9	4.8	23.3*
COc1ccc(-c2cc(C(=O)Nc3cccc(O)c3)no2)cc1	-9.4	-4.1	-2.3	0.8	38.2*	1.1	-3.9	-7.3
COc1ccc(S(=O)(=O)N2CCOCC2)cc1C(=O)Nc1cccc(C(=O)NC2CC2)c1	-1.6	5.4	-0.4	0.1	5.4	·	·	·
COCC(=O)N(c1ccc(C(C)(C)C)cc1)C(C(=O)NC(C)(C)C)c1cccnc1 (stereo not drawn)	-1.4	1.7	0.8	-0.8	0.9	·	·	·
Cc1cc(CC(=O)O)c2oc(-c3ccoc3)cc(=O)c2c1	-35.6	3.9	-19.9	25.3*	14.7*	5.0	-24.9	29.1*
COCC(=O)OC1CCn2c1nc1c2C(=O)C(C)=C(NC(C)=O)C1=O (stereo not drawn)	6.0	-2.6	14.5*	13.3	16.2*	6.0	-21.2	58.4*
Cc1ccc(N=Cc2cc3c(cc2O)OC(N)=C(C#N)C3c2ccccc2)cc1 (stereo not drawn)	-64.9	-2.2	-43.6	-1.4	30.2*	3.5	-17.8	14.8*
COc1ccc(NCc2cc3cc(OC)ccc3[nH]c2=O)cc1	-307.4	-2.1	-314.0	-8.0	15.6*	2.1	-7.3	-0.4
N#Cc1c(-c2ccco2)ccn(Cc2ccc(F)cc2)c1=O	-95.0	-2.8	-60.5	-0.3	5.4	·	·	·
Cc1ccc(/C=C2\SC(N)=NC2=O)s1	3.7	-9.6	2.9	-14.0	0.6	·	·	·
CCOc1ccc(NC(=O)Nc2cc(-c3ccccc3)sc2C(=O)OC)cc1	-0.7	5.9	0.6	-1.7	21.3*	1.5	-5.3	-2.4
CCc1ccc(CNCC(=O)N2CCC3(CC2)OCCO3)s1	0.5	-3.6	2.4	-2.0	5.1	·	·	·
O=C(CCCCCN1C(=O)C2C3C=CC(C3)C2C1=O)Nc1ccc2ncccc2c1 (stereo not drawn)	-163.0	-5.6	-108.0	-1.7	22.1*	1.4	-7.0	2.9
O=C(CCNS(=O)(=O)c1ccccc1F)N1CCN(Cc2ccccc2)CC1	-7.0	6.5	5.5	4.2	-3.1	·	·	·
COc1cc(N(C(C)=O)c2ccc(O)c(C(=O)O)c2)c2ncccc2c1	-29.7	-6.8	-17.8	-3.1	15.9*	-0.1	0.3	26.3*
Cc1cc(NC(=O)CC#N)n(-c2ccccc2)n1	-1.7	-0.3	0.6	-0.5	15.9*	-2.1	10.4	-5.9
CC1(C)C=Cc2ccc(O)c(C(=O)/C=C/c3ccccc3)c2O1	3.9	-6.0	0.7	-0.1	7.4	·	·	·
SMILES	PLCb3 inh	MBD2 DNA inh	PLCg1 inh	UHRF1 binding	LEDGF integ inh	IN multimer act	TR-FRET interf	IN-LEDGF confirm
CC1=CC(C)(C)N2C(=O)C(=Nc3ccc(O)cc3)c3cccc1c32	-83.5	-22.7	-13.1	-11.1	16.9*	18.9*	-68.1	45.4*
Fc1cccc(F)c1/C=C/c1ccc2ccccc2n1	-5.3	2.7	-7.1	0.2	-2.6	·	·	·
COC(=O)C1CN(CCc2ccccc2)CCS(=O)(=O)N1Cc1ccccc1 (stereo not drawn)	1.5	5.1	-0.4	3.1	-4.0	·	·	·
CCOC(=O)c1cc2c(=Cc3ccc(N(C)C)cc3)c3ccccc3n2[n+]1C	-12.9	1.9	-4.8	30.0*	21.1*	20.3*	-72.7	53.7*
O=C(O)CCC(=O)Nc1ccc(N2CCCCCC2)cc1	-4.9	-3.3	-4.8	-2.4	14.3*	5.0	-25.0	-10.2
O=C1NC(=O)/C(=C/c2cccc3ccccc23)S1	-8.4	-2.0	1.5	-3.1	6.1	·	·	·
Cc1ccc(NC(=O)N(Cc2cc3cc(C)cc(C)c3[nH]c2=O)CC2COCCO2)cc1 (stereo not drawn)	2.0	2.9	4.3	-0.6	-3.0	·	·	·
C=CCOC(=O)N1CCC(NS(=O)(=O)c2ccc3c(c2)CCN3C(C)=O)CC1	-1.5	4.3	0.3	3.7	0.2	·	·	·
Cc1ccc(N=C2NC(=O)/C(=C/C=C/c3ccco3)S2)cc1	-34.0	0.7	-21.3	5.5	22.0*	17.3*	-61.7	57.8*
O=C(Nc1ccccc1)c1ccc2nc(-c3ccco3)c(-c3ccco3)nc2c1	-24.1	2.1	-10.1	6.0	16.6*	3.9	-19.6	42.7*
O=C(NCCCO)c1ccc(CSc2nc3ccccc3[nH]2)cc1	-2.1	4.7	-0.1	1.1	17.0*	-0.1	0.3	-4.6
O=C(CCN1CCN(c2ccccc2)CC1)N/N=C/c1ccc(O)c(O)c1O	-12.7	7.9	-6.0	26.7*	42.0*	49.0*	-174.4	72.8*
O=c1[nH]c(CN2CCc3ccccc32)nc2scc(-c3cccs3)c12	-38.2	0.1	-28.8	0.1	18.5*	1.2	-6.2	7.2
COc1ccc(CNS(=O)(=O)/C=C/c2ccc(OC)cc2CNC(=O)OC(C)(C)C)cc1	3.7	-2.3	-0.1	3.9	6.8	·	·	·
COC(=O)[C@]1(CNC(=O)c2cc(F)ccc2F)CC(=O)N(C)[C@@H]1c1ccccc1	4.3	-2.7	1.3	-1.5	-0.2	·	·	·
O=C(O)c1ccc(C(=O)c2cc([N+](=O)[O-])cc([N+](=O)[O-])c2)cc1	-0.6	2.0	0.6	2.5	1.1	·	·	·
Cc1ccc(N2CC(C(=O)NCc3nnnn3-c3ccc(C)c(C)c3)CC2=O)cc1 (stereo not drawn)	-10.4	-2.9	0.8	4.0	-2.5	·	·	·
